For 13 compounds, growth results are on record in PubChem BioAssay (NCI).

This is part of a sample that, as a whole, favours compounds with a hit. Of some 83,000 tested, about 20% had one in any assay.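 Cells were grown in 96-well plates and exposed to the test compound at a single concentration for 48 hours; results are reported as percent growth, with values below 10 considered active.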 Unmarked numbers belong to inactive results. Activity calls are given as the source filed them.

What all share (assay): NCI-60 one-dose screen, 48 h (100 = growth as untreated, 0 = no growth, -100 = all killed)
Common to all, as to conditions: 10 µM unless noted

For test [1], the system named is NCI-H226 lung.
Test [2] has as its system NCI-H322M lung.
The test system of test [3] is HOP-62 NSCLC.
Test [4] concerns NCI-H460 lung.
Test [5] has as its system HOP-92 NSCLC.
Test [6] has as its system NCI-H522 lung.
The test system of test [7] is A549/ATCC NSCLC.
The subject of test [8] is 786-0 renal.
The subject of test [9] is COLO 205 colon.
For test [10], the system named is DU-145 prostate.

For the compound `CCCC(=O)NC(c1cccc(N(C)C)c1)c1cc(C)c2cccnc2c1O` (stereo not given), the growth in test [1] was 65.4%; in [2] it was 44.9%; in [3] it was 44%; in [4] it was 25.7%; in test [5], 64.2%; in test [6] it was 75.3%. Further, the growth in [7] was 79.3%; in [8] it was 56.6%; in test [9], 88%; in test [10] it was 66.2%.
As to `O=C(CSc1nc2sc3c(c2c(=O)n1-c1ccc(Cl)cc1)CCCC3)NNC(=O)Nc1cccc(C(F)(F)F)c1`, the growth is 32.6% in test [1]; 49.4% in [2]; 37.9% in test [3]; 5.83% (active) in test [4]; -14.1% (active) in test [5]; 23.1% in [6]. Besides, the growth is 24% in [7], 30.3% in test [8], 27% in [9] and 18.2% in [10].
For the compound `COC(=O)c1ccc(NC(=S)N2CCc3ccc([N+](=O)[O-])cc3C2)cc1O`, the growth is 100% in test [1]; 101% in [2]; 91.3% in test [3]; 114% in test [4]; 99.7% in test [5]; 99% in [6]. Moreover, the growth is 106% in [7], 109% in test [8], 105% in test [9] and 112% in test [10].
On to `COc1cc2nc(-c3ccc(C)cc3)cc(OCCCNCC3CCCO3)c2cc1OC` (stereo not given), for which the growth was 89.4% in test [1]; 70.4% in test [2]; 75.2% in test [3]; 38% in [4]; 47% in test [5]; 59.1% in test [6]. Moreover, the growth in test [7] was 61.6%; in test [8], 73.5%; in test [9] it was 45.4%; in test [10], 60%.
Consider `CCCSc1nc(Nc2ccc(/C(C)=N\NC(N)=S)cc2)c(C#N)c(-c2ccc(OC)cc2)n1`, for which the growth in test [1] is 27%; in test [2], 80.8%; in test [3] it was 31.6%; in test [4], 42.8%; in [5], -20.9% (active); in test [6], 89%. The growth in [7] was 60.6%; in [8], 5.18% (active); in test [9], 113%; in test [10], 52.2%.
With `Fc1ccc(-c2cc3nc(C(Cl)Cl)nc(-c4ccc(Cl)cc4)n3n2)cc1`, the growth in test [1] is 78.9%; in [2], -44.9% (active); in [3], -25.8% (active); in test [4] it was -66.3% (active); in test [5], 24.7%; in test [6], 30.3%. The growth is -58.2% (active) in test [7], 47.4% in [8], -56.6% (active) in [9] and -23% (active) in [10].
Turning to `COc1ccc(-c2cc(C(=O)N=Nc3c(O)[nH]c4ccccc34)c3ccccc3n2)cc1OC`, the growth is 86.2% in test [1]; 89.7% in test [2]; 93.2% in test [3]; 99% in [4]; 89.5% in test [5]; 90.2% in test [6]. Moreover, the growth in [7] is 95.7%; in test [8] it was 104%; in test [9], 98.3%; in [10], 104%.
Regarding `COc1ccc(Cc2nn(CC(=O)N/N=C/c3ccc(Cl)cc3)c(=O)c3c(C)noc23)cc1`, the growth in test [1] was 69.8%; in test [2], 94.8%; in test [3], 70.4%; in test [4], 64.9%; in test [5] it was 89.5%; in test [6], 74.4%. In addition, the growth in [7] is 46%; in [8], 52.6%; in [9], 102%; in [10], 93%.
For `O=C(N/N=C/c1ccc(Cl)s1)c1[nH]c2ccc(Br)cc2c1-c1ccccc1`, the growth in test [1] is 55.9%; in test [2], 49.4%; in test [3], 30.2%; in [4], 3.42% (active); in [5] it was 35.6%; in test [6] it was -35.1% (active). Also, the growth in test [7] was 21.2%; in test [8] it was 7.94% (active); in test [9] it was -68.4% (active); in test [10], 22%.
`C#Cc1nc(C2=C(C)/C(=N/OCc3ccccc3)CC2)cs1`: the growth in test [1] is 48.4%; in [2], 92.6%; in test [3], 55.6%; in [4] it was 39.6%; in [5] it was -79.2% (active); in [6], -56.9% (active). In addition, the growth is 84.5% in test [7], -95.7% (active) in test [8], 83.5% in test [9] and 88.5% in test [10].
`COc1ccc(-c2nc3ccc(-c4nnc(SCC(=O)Nc5ccc(C(=O)/C=C/c6ccccc6)cc5)o4)cc3[nH]2)cc1OC`: the growth in test [1] was 98.2%; in test [2], 102%; in [3] it was 101%; in test [4], 106%; in [5], 98.4%; in test [6], 98.4%. Besides, the growth in test [7] is 102%; in test [8], 99.3%; in test [9] it was 115%; in [10], 107%.
For `CC1=C(C)C(=O)C(Nc2cccc(C(F)(F)F)c2)=C(Cl)C1=O`, the growth was 90.9% in test [1]; 101% in test [2]; 91% in [3]; 94.9% in test [4]; 48.9% in [5]; 17.7% in test [6]. In addition, the growth in [7] is 96.8%; in test [8], 102%; in test [9], 102%; in test [10] it was 99.7%.
With `CN(C)CCCNc1c2ccccc2nc2c1oc1ccc(Cl)cc12`, the growth was 28.5% in [1]; 24.4% in test [2]; 55.7% in test [3]; 12.6% in [4]; 34.8% in [5]; 38% in test [6]. Besides, the growth in test [7] is 27.5%; in test [8], 18.6%; in test [9], 14.5%; in [10] it was 20.8%.
